Reference: PubChem BioAssay (NCATS)
Results filed as inconclusive are left out. Activity calls are given as the source filed them. The call rests on the fitted dose curve; in most records, active means well fitted curve in the direction sought with a large enough effect; inconclusive means small, poorly fitted or top-dose-only effect, or another doubt; inactive means no such curve, though single readings can be large; an effect the other way counts as inactive or inconclusive.

What was measured:
[1] = qHTS of pediatric cancer cell lines to identify multiple opportunities for drug repurposing: Primary screen for SJ-GBM2 cells (AID 1347091)
How it was run: (§1)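 Viability measured as metabolically active cells via CellTiter-Glo luminescence following 48 hours of compound exposure, 11-point dilutions in confirmatory testing. 500-1,000 cells/well plated 5 hours before dosing; controls were DMSO and 2.3 µM bortezomib.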

[2] = qHTS of pediatric cancer cell lines to identify multiple opportunities for drug repurposing: Primary screen for A673 cells (AID 1347092); further: nearly all actives have a fitted effect of over 45% in size
How it was run: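 Cells are plated, rested 5 h, dosed by pintool, incubated 48 h, then lysed with CellTiter-Glo and read by luminescence. DMSO is the neutral control; bortezomib at 2.3 uM final is the positive control.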

[3] = qHTS of pediatric cancer cell lines to identify multiple opportunities for drug repurposing: Primary screen for SK-N-MC cells (AID 1347093)
How it was run: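 Metabolically active cells were quantified by ATP-dependent luminescence (CellTiter-Glo, 15 min at room temperature) following 48 h treatment. Cells had been plated at 500-1,000 per well and settled for 5 h beforehand.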

[4] = qHTS of pediatric cancer cell lines to identify multiple opportunities for drug repurposing: Primary screen for BT-37 cells (AID 1347094)
How it was run: (§2)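 ATP-based luminescence (CellTiter-Glo) quantifies viability after a 48-hour exposure. Compounds are dosed across 8 or 11 final concentrations; DMSO and 2.3 µM bortezomib serve as controls.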

[5] = qHTS of pediatric cancer cell lines to identify multiple opportunities for drug repurposing: Primary screen for NB-EBc1 cells (AID 1347095)
How it was run: as §2

[6] = qHTS of pediatric cancer cell lines to identify multiple opportunities for drug repurposing: Primary screen for U-2 OS cells (AID 1347096); further: nearly all actives have a fitted effect of over 50% in size
How it was run: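 Viability after 48 h compound treatment at 37C, 500-1,000 cells/well, read as ATP luminescence with CellTiter-Glo. Primary screens used 11-point (MIPE, 0.78 nM-46 µM) or 8-point (NPC, 0.59 nM-46 µM) final concentrations; follow-up screens used 11-point dilutions.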

[7] = qHTS of pediatric cancer cell lines to identify multiple opportunities for drug repurposing: Primary screen for Saos-2 cells (AID 1347097); further: nearly all actives have a fitted effect of over 40% in size
How it was run: as §2

[8] = qHTS of pediatric cancer cell lines to identify multiple opportunities for drug repurposing: Primary screen for DAOY cells (AID 1347090); further: nearly all actives have a fitted effect of over 55% in size
How it was run: as §1
Potency means the concentration at half of the fitted maximal effect.

| Structure (SMILES) | Potency [1] | Potency [2] | Potency [3] | Potency [4] | Potency [5] | Potency [6] | Potency [7] | Potency [8] |
| --- | --- | --- | --- | --- | --- | --- | --- | --- |
| COc1cccc(-c2ccc(NC(=O)C3=C(C(=O)O)CCC3)c(F)c2)c1 | 11.8 µM (active) | 5.9 µM (active) | 1.32 µM (active) | 19.3 µM (active) | 3.72 µM (active) | inactive | 13.2 µM (active) | – |
| CCC1=C[C@@H]2CN(C1)Cc1c([nH]c3ccccc13)[C@@](C(=O)OC)(c1cc3c(cc1OC)N(C)[C@@H]1[C@@](O)(C(=O)OC)[C@H](OC(C)=O)[C@]4(CC)C=CCN5CC[C@]31[C@@H]54)C2 | – | 0.0093 µM (active) | 0.0083 µM (active) | 0.0432 µM (active) | 0.235 µM (active) | inactive | 0.0166 µM (active) | 0.187 µM (active) |
| Cn1c(=O)n(-c2ccc(C(C)(C)C#N)cc2)c2c3cc(-c4cnc5ccccc5c4)ccc3ncc21 | 0.0662 µM (active) | 0.0296 µM (active) | – | 0.0544 µM (active) | – | – | 0.235 µM (active) | – |
| O=C(NCCS(=O)(=O)c1ccc(C(F)(F)F)cn1)c1ccc(Cl)cc1 | – | inactive | – | inactive | inactive | inactive | – | – |
| COc1cc(-c2nn(C3CCC(N4CCN(C(C)=O)CC4)CC3)c3ncnc(N)c23)ccc1NC(=O)c1cc2ccccc2n1C (stereo unspecified) | 1.87 µM (active) | 0.235 µM (active) | 0.743 µM (active) | – | – | – | 0.526 µM (active) | – |
| CC(=O)c1c(C)c2cnc(Nc3ccc(N4CCNCC4)cn3)nc2n(C2CCCC2)c1=O | – | 14.8 µM (active) | 20.9 µM (active) | 24.3 µM (active) | 20.9 µM (active) | – | 18.7 µM (active) | – |
| CC(C)(C)c1cc(NC(=O)Nc2ccc(-c3cn4c(n3)sc3cc(OCCN5CCOCC5)ccc34)cc2)no1 | 14.8 µM (active) | – | 0.743 µM (active) | – | 16.6 µM (active) | inactive | 18.7 µM (active) | – |
| Cc1cc(Nc2ncnc3ccc(-c4ccc(CNCCS(C)(=O)=O)o4)cc23)ccc1Oc1ccn2ncnc2c1 | – | 0.235 µM (active) | 4.18 µM (active) | 6.11 µM (active) | 4.18 µM (active) | – | 2.09 µM (active) | 9.35 µM (active) |
| N#CCNC(=O)c1ccc(-c2ccnc(Nc3ccc(N4CCOCC4)cc3)n2)cc1 | – | 7.43 µM (active) | 4.69 µM (active) | 21.7 µM (active) | – | inactive | – | 14.8 µM (active) |
| O=C(Nc1nc2cccc(-c3ccc(CN4CCS(=O)(=O)CC4)cc3)n2n1)C1CC1 | 18.7 µM (active) | 11.8 µM (active) | 5.26 µM (active) | 19.3 µM (active) | 10.5 µM (active) | inactive | 18.7 µM (active) | – |
| Nc1ccc(C(=O)c2cc3c(ccc4ccccc43)[nH]2)cc1 | 2.35 µM (active) | 2.96 µM (active) | 2.09 µM (active) | 7.69 µM (active) | 1.66 µM (active) | inactive | 2.35 µM (active) | – |
| Nc1nccc(Oc2ccc(NC(=O)c3c[nH]cc(-c4ccc(F)cc4)c3=O)cc2F)c1Cl | – | 5.9 µM (active) | 2.35 µM (active) | 2.17 µM (active) | 1.05 µM (active) | inactive | 18.7 µM (active) | 14.8 µM (active) |
| CCN1CCN(CC(=O)Nc2ccc(-c3cccc4c(=O)cc(N5CCOCC5)oc34)c3sc4ccccc4c23)CC1 | 0.743 µM (active) | 2.35 µM (active) | 0.59 µM (active) | 4.85 µM (active) | 1.18 µM (active) | – | 2.96 µM (active) | – |
| Fc1cc(-c2cccc3ncc(-c4cnn(C5CCNCC5)c4)nc23)cc(F)c1CN1CCOCC1 | 16.6 µM (active) | 18.7 µM (active) | 14.8 µM (active) | 24.3 µM (active) | – | inactive | 29.6 µM (active) | – |
| NC1(Cc2ccc(Cl)cc2)CCN(c2ncnc3[nH]ccc23)CC1 | – | 14.8 µM (active) | 3.32 µM (active) | – | – | – | 5.26 µM (active) | – |
| CN(C1CCc2c(c3ccccc3n2CC(=O)O)C1)S(=O)(=O)c1ccc(F)cc1 (stereo unspecified) | – | 0.935 µM (active) | 0.935 µM (active) | – | – | inactive | – | 5.9 µM (active) |
| CN1CCC(CNc2ccc3ncc(-c4cccc(OC(F)(F)F)c4)n3n2)CC1 | 16.6 µM (active) | 14.8 µM (active) | 4.18 µM (active) | 21.7 µM (active) | 18.7 µM (active) | – | 18.7 µM (active) | – |
| O=C(O)C1(Cc2cccc(Nc3nccs3)n2)CCC(Oc2cccc(Cl)c2F)CC1 (stereo unspecified) | – | – | 1.66 µM (active) | inactive | – | inactive | – | – |
| CC1(O)CC(c2nc(-c3ccc4ccc(-c5ccccc5)nc4c3)c3c(N)nccn23)C1 (stereo unspecified) | 10.5 µM (active) | 23.5 µM (active) | 0.0418 µM (active) | 19.3 µM (active) | 0.662 µM (active) | – | 0.935 µM (active) | – |
| Cc1cc(CN2CCN(c3c(Br)cnc4nc(-c5ccc(N6CCN(C)CC6)cc5)[nH]c34)CC2)no1 | 5.9 µM (active) | 23.5 µM (active) | 1.18 µM (active) | – | 2.35 µM (active) | inactive | – | – |
| Nc1cccc(-c2cc3c(Oc4cccc(O)c4)ncnc3[nH]2)c1 | – | 14.8 µM (active) | 1.05 µM (active) | – | 3.72 µM (active) | inactive | 1.87 µM (active) | 7.43 µM (active) |
| Clc1ccc2ncc(-c3cccc(NC4CNC4)n3)n2c1 | – | 4.69 µM (active) | 7.43 µM (active) | 17.2 µM (active) | – | inactive | inactive | – |
| Cn1cc(-c2ccncc2)c(-c2ccc(OCc3ccc4ccccc4n3)cc2)n1 | – | 3.72 µM (active) | 9.35 µM (active) | – | – | inactive | 11.8 µM (active) | 4.69 µM (active) |
| C[C@@H]1COC(Nc2ccc3ncnc(Nc4ccc(OCc5nccs5)c(Cl)c4)c3c2)=N1 | – | 0.935 µM (active) | 2.35 µM (active) | 24.3 µM (active) | 2.64 µM (active) | – | 29.6 µM (active) | 0.935 µM (active) |
| COC(=O)Nc1ccc(-c2nc(N3CCOCC3)c3cnn(C4CCN(Cc5cccnc5)CC4)c3n2)cc1 | – | 4.69 µM (active) | 0.0469 µM (active) | 0.544 µM (active) | 1.18 µM (active) | inactive | 0.833 µM (active) | 4.69 µM (active) |
| CS(=O)(=O)N1CCN(Cc2cc3nc(-c4cccc5[nH]ncc45)nc(N4CCOCC4)c3s2)CC1 | 0.372 µM (active) | 4.69 µM (active) | 0.0418 µM (active) | 6.85 µM (active) | 0.833 µM (active) | – | 0.0526 µM (active) | – |
| CNC(=O)c1nn(C)c2c1C(C)(C)Cc1cnc(Nc3ccc(N4CCN(C)CC4)cc3)nc1-2 | – | 2.96 µM (active) | 0.59 µM (active) | 1.72 µM (active) | 2.35 µM (active) | 5.9 µM (active) | 2.35 µM (active) | 11.8 µM (active) |
| C=CC(=O)Nc1cccc(Oc2nc(Nc3ccc(N4CCN(C)CC4)cc3OC)ncc2Cl)c1 | – | – | – | 27.3 µM (active) | – | 23.5 µM (active) | 6.62 µM (active) | 0.0372 µM (active) |
| Cc1cccc(C=NNc2cc(N3CCOCC3)nc(OCCc3ccccn3)n2)c1 | 1.32 µM (active) | 7.43 µM (active) | – | – | 1.32 µM (active) | – | – | – |
